Most compounds without a hit are left out; they make up all but 4% or so of the library.
esBAF inh – Bmi1 luciferase reporter increase in mESCs, primary screen, esBAF inhibitor project, mouse ES cells, Bmi1 luciferase knock-in, single point. reporter increase, % at 12.5 µM. 24 h; 100% = twice the neutral-well signal. AID 602393, 2012. 350,000 tested, 2% active; in the data active = activation above about 40%; inconclusive = no clear call, values can overlap the other calls;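 also: a rise in the Bmi1 reporter signal indicates esBAF inhibition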
Wnt bcat act – Wnt/beta-catenin pathway activators, primary screen, cell-based, plate reader, single point | Wnt/beta-catenin reporter cell assay, activator | activation, % at 9.35 µM | 300,000 tested, 1.2% active | AID 743398, 2014; in the data active = activation above about 30%, passing the limit was not always enough; inconclusive = no clear call, values can overlap the other calls
TRPM1 prom inh – inhibitors of MITF-dependent TRPM1 promoter reporter, primary screen, cell-based, SK-MEL-5, single point, luciferase; AID 488899, 2010; inhibition, % at 12.5 µM; 330,000 tested, 0.83% active; SK-MEL-5 TRPM1 promoter luciferase, 24 h;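 active = mean inhibition across replicates of 60% or more, whatever share of single replicates reaches that level; inconclusive = some that reach 60%, reason not given; inactive = mean inhibition across replicates below 60%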
MITF act – activators of MITF-driven TRPM1 promoter reporter, primary screen, cell-based, SK-MEL-5, luciferase, single point; activation, % at 12.5 µM; 300,000 tested, 0.75% active; SK-MEL-5 TRPM1-promoter luciferase, 24 h; % of positive control, neutral wells = 0;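 active = mean activation of at least 80% with every replicate also reaching 80%; inconclusive = mean reaches 80% but some replicate falls short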
EWS-Fli block – EWS/Fli-driven NR0B1 reporter inhibitors, primary screen, A673 cells, NR0B1 luciferase, luminescence, MLPCN library. viability-normalised. inhibition, % at 12.6 µM. 350,000 tested, 0.67% active. AID 651661, 2012;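 active = mean inhibition of at least 50% after viability correction, with every replicate also passing that limit; inconclusive = mean reaches 50% but only one of two replicates passes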;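 also: firefly luciferase signal divided by Alamar Blue viability fluorescence both relative to DMSO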
PAX8 inh HTS – inhibitors of PAX8-driven TPO luciferase reporter, primary screen, RMG-I cells, single concentration. SteadyGlo, 24 h. 360,000 tested, 1.2% active. inhibition, % at 12.6 µM;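 active = mean replicate inhibition at least 60% with every replicate also reaching 60%; inconclusive = only one of the two criteria is met; inactive = mean below 60% and not all replicates reaching 60%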;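 also: luciferase light reporting Pax8 driven TPO promoter activity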
Each line names hits and unclear results; the compound was inactive in the other large screens; ! = not confirmed by another sample.

O=C(C[C@H]1C=C[C@H](NS(=O)(=O)c2ccccc2)[C@H](CO)O1)NCc1ccc(Cl)c(Cl)c1	none (no result: Wnt bcat act, TRPM1 prom inh, MITF act)
O=C(Nc1sc2c(c1C(=O)O)CCCC2)c1cccs1	esBAF inh 56 (no result: Wnt bcat act, EWS-Fli block, PAX8 inh HTS)
COc1ccc(C(=O)Nc2ccc(Cl)cn2)cc1Cl	esBAF inh 69, Wnt bcat act inconclusive, MITF act inconclusive (no result: EWS-Fli block, PAX8 inh HTS)
Cn1c(CCNC(=O)c2ccco2)nc2cc(NC(=O)c3ccco3)ccc21	esBAF inh 51, Wnt bcat act 39 (no result: MITF act, EWS-Fli block)
CCC(=O)N1C[C@H](C)[C@@H](OC)CN(C)C(=O)c2ccc(NC(=O)C3CCOCC3)cc2OC[C@@H]1C	none (no result: esBAF inh, Wnt bcat act, TRPM1 prom inh, MITF act)
C[C@@H]1CN([C@H](C)CO)C(=O)c2cc(-c3ccncc3)cnc2O[C@H]1CN(C)C(=O)NC1CCCC1	none (no result: Wnt bcat act, TRPM1 prom inh, MITF act, PAX8 inh HTS)
CC1CCN(C(=O)CSCc2ccc(Cl)cc2)CC1	esBAF inh 49, MITF act inconclusive (no result: Wnt bcat act, EWS-Fli block, PAX8 inh HTS)
C[C@@H]1CCCCO[C@@H](CN(C)C(=O)Nc2ccc3c(c2)OCO3)[C@H](C)CN([C@@H](C)CO)C(=O)c2cc(NC(=O)Nc3ccc(C(F)(F)F)cc3)ccc2O1	none (no result: Wnt bcat act, TRPM1 prom inh, MITF act, PAX8 inh HTS)
O=C(C[C@@H]1C[C@@H]2c3cc(NC(=O)c4cccnc4)ccc3O[C@@H]2[C@H](CO)O1)NCC(F)(F)F	none (no result: Wnt bcat act, TRPM1 prom inh, MITF act)
COc1cc(/C=N\NC(=O)c2ccc(-c3ccccc3)cc2)cc(OC)c1O	PAX8 inh HTS 75 (no result: esBAF inh)
C[C@@H]1CCCCO[C@@H](CN(C)Cc2ccccc2)[C@@H](C)CN([C@H](C)CO)C(=O)c2cc(NS(=O)(=O)c3cn(C)cn3)ccc2O1	none (no result: Wnt bcat act, TRPM1 prom inh, MITF act)
COc1ccc2nc(SCC(=O)N3CC(=O)Nc4ccccc43)c(C#N)cc2c1	none (no result: esBAF inh, Wnt bcat act, EWS-Fli block, PAX8 inh HTS)
CCOc1ccc(NC(=O)CN(C)CC(=O)NC2CCCc3ccccc32)cc1OCC (centres undefined)	none (no result: MITF act, EWS-Fli block)
Cc1ccccc1-c1nc(Cc2ccccc2)no1	esBAF inh 60, MITF act 118 (no result: EWS-Fli block, PAX8 inh HTS)
CC1(C)CC(=O)C2=C(C1)OC1=C(C(=O)CC(C)(C)C1)C2c1ccc(O)c([N+](=O)[O-])c1	none (no result: esBAF inh)
CCC(=O)OCCNc1cc(Sc2nc3ccccc3s2)c2nonc2c1[N+](=O)[O-]	none (no result: EWS-Fli block, PAX8 inh HTS)
O=C(CCl)N1N=C(c2cccs2)CC1c1ccco1 (centres undefined)	EWS-Fli block 71 (no result: esBAF inh)
O=C(NCC1CCCO1)c1cc(-c2ccc(Cl)cc2Cl)on1 (centres undefined)	Wnt bcat act 36.6 (no result: MITF act, EWS-Fli block)
CN1C(=O)c2cc(NS(=O)(=O)c3ccc(F)cc3)ccc2OC[C@H]2O[C@H](CC(=O)O)CC[C@H]21	none (no result: Wnt bcat act, TRPM1 prom inh, MITF act)
N/C(=N\N=Cc1ccc2c(c1)OCO2)NN=Cc1ccc2c(c1)OCO2	TRPM1 prom inh 66
COc1ccc(S(=O)(=O)N2c3ccccc3OCC2c2ccccc2)cc1 (centres undefined)	none (no result: EWS-Fli block)
O=C(NCC1CC1)[C@@H]1[C@@H](CO)[C@@H]2Cn3c(ccc(-c4ccccc4)c3=O)[C@@H]2N1CC1CC1	none (no result: Wnt bcat act, TRPM1 prom inh, MITF act)
CCS(=O)(=O)N1CC(=O)N2[C@H](CO)[C@@H](c3ccc(-c4ccccc4F)cc3)[C@@H]2C1	none (no result: esBAF inh, Wnt bcat act, TRPM1 prom inh, MITF act)
O=C(NC(=S)N1CCN(Cc2ccc3c(c2)OCO3)CC1)c1ccc(Cl)cc1	none (no result: esBAF inh)
C[C@@H]1CCCCO[C@@H](CN(C)Cc2ccc(C(F)(F)F)cc2)[C@@H](C)CN([C@@H](C)CO)C(=O)c2cc(NC(=O)CCC(F)(F)F)ccc2O1	PAX8 inh HTS 72 (no result: Wnt bcat act, TRPM1 prom inh, MITF act)
Cc1cc(C)nc(Sc2nc(Nc3ccccc3)nc(Sc3nc(C)cc(C)n3)n2)n1	PAX8 inh HTS 61.2 (no result: Wnt bcat act, EWS-Fli block)
COc1ccc(S(=O)(=O)N2CCOc3ccccc32)cc1	EWS-Fli block 56
CCOC(=O)Cc1nnc(NC(=O)c2ccccc2OC)s1	none (no result: MITF act, EWS-Fli block, PAX8 inh HTS)
COc1ccc(N/N=C(/Oc2ccc([N+](=O)[O-])cc2)C(C)=O)cc1	none (no result: esBAF inh, EWS-Fli block)
COc1cccc(S(=O)(=O)N2C[C@@H]3N[C@H](C2)C3c2ccc(-c3cccc(C)c3)cc2)c1 (some centres undefined)	EWS-Fli block 55!, PAX8 inh HTS 69! (no result: esBAF inh, Wnt bcat act, TRPM1 prom inh, MITF act)
C[C@@H]1CN([C@H](C)CO)C(=O)c2c(c3ccccc3n2C)-c2ccccc2CO[C@@H]1CN(C)C	PAX8 inh HTS 88 (no result: Wnt bcat act, TRPM1 prom inh, MITF act)
